± gives the uncertainty stated by the source.
The molecules below were run on U87 (assay: cell viability relative to vehicle control; higher = less growth inhibition (less active)). Settings: 10 µM; 72 h.
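Also: viable cell number estimated from Alamar Blue fluorescence read at 560/90, part of a single-dose primary screen of an FDA-approved drug library.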

SMILES | cell viability [%]
CN(C)[C@@H]1C(O)=C(C(=O)NCN2CCCC2)C(=O)[C@@]2(O)C(O)=C3C(=O)c4c(O)cccc4[C@@](C)(O)[C@H]3C[C@@H]12 | 107 ± 2.1
CN(C)CCc1c[nH]c2ccc(C[C@H]3COC(=O)N3)cc12 [Zolmitriptan] | 105 ± 1.6
CC[C@H](C)C(=O)O[C@H]1C[C@H](O)C=C2C=C[C@H](C)[C@H](CC[C@@H](O)C[C@@H](O)CC(=O)O)[C@H]21 [PRAVASTATIN Sodium] | 105.9 ± 0.46
COc1ccc2c3c1O[C@H]1C[C@@H](O)C=C[C@@]31CCN(C)C2 [Galanthamine] | 100 ± 0.85
OCc1cc(C(O)CNCCCCCCOCCCCc2ccccc2)ccc1O (stereo not given) [Salmeterol] | 106 ± 1.1
CN1CCN(CCCN2c3ccccc3Sc3ccc(Cl)cc32)CC1 | 95.9 ± 7
CNCCCCOc1ccccc1Cc1ccccc1 [Bifemelane] | 96.1 ± 9.1
Cc1cc2c(s1)Nc1ccccc1N=C2N1CCN(C)CC1 | 108 ± 1.7
COC(=O)C1=C(C)NC(C)=C(C(=O)OC)C1c1ccccc1[N+](=O)[O-] | 105 ± 1.4
Clc1ccc(CO/N=C(\Cn2ccnc2)c2ccc(Cl)cc2Cl)c(Cl)c1 | 103 ± 3.9
CN(CCO)CC(O)Cn1cnc2c1c(=O)n(C)c(=O)n2C (stereo not given) | 104.3 ± 0.69
NC(=O)OCC(COC(N)=O)c1ccccc1 [Felbamate] | 105.7 ± 1
Nc1ccc2cn[nH]c2c1 | 108 ± 2.4
CC1(C)O[C@@H]2[C@@H](CO[C@@]3(COS(N)(=O)=O)OC(C)(C)O[C@@H]23)O1 | 129 ± 2
CN(C)CCC[C@@]1(c2ccc(F)cc2)OCc2cc(C#N)ccc21 | 103 ± 1.9
C=CC1=C(C(=O)O)N2C(=O)[C@@H](NC(=O)/C(=N\OCC(=O)O)c3csc(N)n3)[C@H]2SC1 | 103.9 ± 0.8
N[C@@H]1CONC1=O | 96.3 ± 5
Nc1ccn([C@@H]2O[C@H](CO)[C@@H](O)[C@@H]2O)c(=O)n1 [2(1H)-Pyrimidinone, 4-amino-1-D-arabinofuranosyl- [CAS]] | 47.5 ± 2.9
CC(=O)CCCCn1cnc2c1c(=O)n(C)c(=O)n2C | 105 ± 1.2
CC(C)(C)NC(=O)[C@@H]1C[C@@H]2CCCC[C@@H]2CN1C[C@@H](O)[C@H](Cc1ccccc1)NC(=O)[C@H](CC(N)=O)NC(=O)c1ccc2ccccc2n1 | 96.4 ± 2.6

SMILES | cell viability [%]
CNCC[C@H](Oc1cccc2ccccc12)c1cccs1 | 101 ± 4.5
CCC(C)(C)N=C(NC#N)Nc1cccnc1 | 107 ± 1.1
CCOC(=O)c1ncn2c1CN(C)C(=O)c1cc(F)ccc1-2 | 103 ± 1.8
CSc1nc2cc(Cl)c(Oc3cccc(Cl)c3Cl)cc2[nH]1 | 103 ± 2.5
Nc1nc(Cl)nc2c1ncn2[C@@H]1O[C@H](CO)[C@@H](O)[C@H]1O | 90.6 ± 3
COc1cc(C(=O)NS(=O)(=O)c2ccccc2C)ccc1Cc1cn(C)c2ccc(NC(=O)OC3CCCC3)cc12 | 104 ± 1.1
CCCCCNC(=N)N/N=C/c1c[nH]c2ccc(OC)cc12 | 108 ± 1.2
CC#C[C@]1(O)CC[C@H]2[C@@H]3CCC4=CC(=O)CCC4=C3[C@@H](c3ccc(N(C)C)cc3)C[C@@]21C | 105 ± 1.6
CN1C(=O)CC[C@H]1c1cccnc1 [(-)-Cotinine] | 94.6 ± 10
COc1cc([C@@H]2c3cc4c(cc3[C@@H](O[C@@H]3O[C@@H]5CO[C@@H](C)O[C@H]5[C@H](O)[C@H]3O)[C@H]3COC(=O)[C@H]23)OCO4)cc(OC)c1O [Etoposide] | 70.5 ± 4.8
Cc1c2oc3c(C)ccc(C(=O)N[C@@H]4C(=O)N[C@H](C(C)C)C(=O)N5CCC[C@H]5C(=O)N(C)CC(=O)N(C)[C@@H](C(C)C)C(=O)O[C@@H]4C)c3nc-2c(C(=O)N[C@@H]2C(=O)N[C@H](C(C)C)C(=O)N3CCC[C@H]3C(=O)N(C)CC(=O)N(C)[C@@H](C(C)C)C(=O)O[C@@H]2C)c(N)c1=O | 16.2 ± 2.6
O=C(O[C@@H]1Cc2c(O)cc(O)cc2O[C@@H]1c1cc(O)c(O)c(O)c1)c1cc(O)c(O)c(O)c1 [Epigallocatechin gallate] | 77.8 ± 4.2
CC(=O)OCC(=O)NCCCOc1cccc(CN2CCCCC2)c1 | 102 ± 1.4
C=CC[C@@H]1/C=C(\C)C[C@H](C)C[C@H](OC)[C@H]2O[C@@](O)(C(=O)C(=O)N3CCCC[C@H]3C(=O)O[C@H](/C(C)=C/[C@@H]3CC[C@@H](O)[C@H](OC)C3)[C@H](C)[C@@H](O)CC1=O)[C@H](C)C[C@@H]2OC | 101.8 ± 0.73
C[C@H]1C[C@H]2[C@@H]3CCC4=CC(=O)C=C[C@]4(C)[C@@]3(Cl)[C@@H](O)C[C@]2(C)[C@@]1(O)C(=O)CO [Beclomethasone] | 106 ± 1.5
CC(C)c1nc(CN(C)C(=O)N[C@H](C(=O)N[C@@H](Cc2ccccc2)C[C@H](O)[C@H](Cc2ccccc2)NC(=O)OCc2cncs2)C(C)C)cs1 | 102 ± 3
COCc1c(C(C)C)nc(C(C)C)c(/C=C/[C@@H](O)C[C@@H](O)CC(=O)O)c1-c1ccc(F)cc1 | 14.2 ± 3
Nc1nnc(-c2cccc(Cl)c2Cl)c(N)n1 | 102 ± 1.2
CN(C/C=C/C#CC(C)(C)C)Cc1cccc2ccccc12 | 103 ± 1.4
CC(=O)NCCCCCCNC(C)=O | 103.9 ± 0.65

Reference: the supplement of paper PMC3898565
